{"source": "PubChem BioAssay (NCATS)", "note": "Records with an inconclusive call do not appear. Values without a mark were called inactive. Active and inactive are the calls of the source. Calls follow the shape of the dose curve; as a rule, active = well fitted curve in either direction with a large enough effect (not every such curve was filed as active); inconclusive = small, poorly fitted or top-dose-only effect, or another doubt; inactive = flat fitted curve, though single readings scatter. % is scaled to controls: 0 for no effect and ±100 for the full control effect."}
{"assay": "AP1 Signaling Pathway (AID 357);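 also: ME-180 reporter cells stimulated with EGF at its EC50 level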", "conditions": "ME-180 AP-1-bla reporter, EGF-induced, beta-lactamase ratio, 5 h; series mostly up to 38 µM; activity change, negative = inhibition: at the top concentration", "description": "NCGC Assay Overview: Activator protein-1 (AP-1), a transcription factor, plays an important role in tumor genesis by regulating genes involved in cell proliferation, differentiation, apoptosis, and angiogenesis. AP-1 activity is induced by a complex network of signaling pathways that involves extracellular signals, such as growth factors. The AP-1 protein complex formed from c-Fos and c-Jun binding to the AP-1 response element results in transcriptional activation of genes containing such elements within their promoter. Low molecular weight molecules have been discovered and developed to modulate various components of these signaling pathways, for example, MAP kinase inhibitors. However, many points of pathway modulation remain untested due to the lack of chemical probes making this signaling locus of general interest. Using a beta-lactamase reporter-gene under control of the AP-1 response element, a cell-based assay [CellSensor(TM) AP-1-bla ME-180 developed by Invitrogen Corp.] was used to measure EGF-induced signaling. Library compounds were measured for their ability to modulate positively or negatively the action of EC50 EGF on reporter gene activity. Compounds were screened in a titration series in 1536-well format. Positive and negative modulators were identified based on the AC50 values derived from the screening data.\nNCGC Assay Protocol Summary: 2500 cells/5uL in Opti-MEM medium containing 0.5% dialyzed FBS, 0.1 mM NEAA, 1 mM sodium pyruvate and 10 mM HEPES was dispensed into 1536-well plates and cells were cultured at 37 degrees Celsius overnight. […] After centrifugation at 1000 rpm for 2 seconds the plates were incubated at 37 degrees Celsius for 5 hours. 1 uL of CCF4-dye mixture was added to each well. After incubated at room temperature for 2.5 hours the plates were measured on an EnVision plate reader at Excitation 405nm, Emission1=460nm and Emission 2=530nm. The %Activity was determined from the ratio of 460nm/530nm."}
{"smiles": "C[C@@H](Cc1ccc(OCC(=O)O)cc1)NC[C@H](O)c1cccc(Cl)c1", "activity change, negative = inhibition": "6.75%"}
{"smiles": "C=CCN1CC[C@@]23c4c5ccc(O)c4O[C@H]2/C(=N\\N=C2/CC[C@@]4(O)[C@H]6Cc7ccc(O)c8c7[C@@]4(CCN6CC=C)[C@@H]2O8)CC[C@]3(O)[C@@H]1C5", "activity change, negative = inhibition": "-2.28%"}
{"smiles": "CN(C)Cc1c[nH]c2ccccc12", "activity change, negative = inhibition": "6.51% [at 17.2 µM]"}
{"smiles": "C[C@]12N[C@@H](Cc3ccccc31)c1ccccc12", "outcome": "inactive"}
{"smiles": "COc1ccn(C)c(=O)c1C#N", "activity change, negative = inhibition": "7.71% [at 17.2 µM]"}
{"smiles": "CCOC(=O)c1cc2c(cn1)[nH]c1ccccc12", "activity change, negative = inhibition": "-11.3% [at 17.2 µM]"}
{"smiles": "CN1CCN(C(=O)O[C@@H]2c3nccnc3C(=O)N2c2ccc(Cl)cn2)CC1", "activity change, negative = inhibition": "4.63%"}
{"smiles": "C[C@H](N)Cc1c[nH]c2ccc(O)cc12", "activity change, negative = inhibition": "-0.481%"}
{"smiles": "c1cncc(C2=NCCC2)c1", "activity change, negative = inhibition": "5.41% [at 17.2 µM]"}
{"smiles": "O=C(O)c1ccccc1-c1c2cc(Br)c(=O)cc-2oc2[c]([Hg])c(O)c(Br)cc12", "activity change, negative = inhibition": "13.1% [at 17.2 µM]"}
{"smiles": "C/C(O)=C(/C#N)C(=O)Nc1cc(Br)ccc1Br", "activity change, negative = inhibition": "-16%"}
{"smiles": "COc1cc(CCN)ccc1O", "activity change, negative = inhibition": "-2.45%"}
{"smiles": "CC[C@]1(C2=NCCN2)Cc2ccccc2O1", "activity change, negative = inhibition": "1.15%"}
{"smiles": "COc1ccc2[nH]cc(CCN(C)C)c2c1", "activity change, negative = inhibition": "19% [at 17.2 µM]"}
{"smiles": "Oc1ccc2c3c1O[C@H]1c4oc5ccccc5c4C[C@]4(O)[C@H](C2)N(CC2CC2)CC[C@@]314", "activity change, negative = inhibition": "0.58%"}
{"smiles": "c1ccc2c3c([nH]c2c1)CNCC3", "activity change, negative = inhibition": "-9.19% [at 17.2 µM]"}
{"smiles": "CCOC(=O)c1ncn2c1[C@H]1CCCN1C(=O)c1cc(OC)ccc1-2", "activity change, negative = inhibition": "2.4%"}
{"smiles": "COc1ccc2c3c([nH]c2c1)C(C)=NCC3", "activity change, negative = inhibition": "-0.939% [at 17.2 µM]"}
{"smiles": "N[C@H](CCCCCP(=O)(O)O)C(=O)O", "outcome": "inactive"}
{"smiles": "O[C@H]1CCCC[C@H]1N1CCC(c2ccccc2)CC1", "activity change, negative = inhibition": "-1.01% [at 17.2 µM]"}
{"smiles": "COC(=O)N1CCN(C(=O)Cc2ccc(Cl)c(Cl)c2)[C@H](CN2CCCC2)C1", "activity change, negative = inhibition": "1.55%"}
{"smiles": "N[C@H](C(=O)O)c1cc(=O)[nH]o1", "activity change, negative = inhibition": "28.5%"}
{"smiles": "CN1CC[C@@]23CCCC[C@@H]2[C@@H]1Cc1ccc(O)cc13", "outcome": "inactive"}
{"smiles": "CC1=C[C@@H]2c3cccc4[nH]cc(c34)C[C@H]2N(C)C1", "activity change, negative = inhibition": "8.82%"}
{"smiles": "COC(=O)c1cc2c(cn1)[nH]c1ccccc12", "activity change, negative = inhibition": "-3.55%"}
{"smiles": "CN(C(=O)Cc1ccc(Cl)c(Cl)c1)[C@@H](CN1CCCC1)c1cccc(OCC(=O)O)c1", "activity change, negative = inhibition": "4.35%"}
{"smiles": "C[C@@]1(CO)[C@H](O)CC[C@@]2(C)[C@H]1CC[C@H]1C[C@@H]3C[C@@]12CC[C@]3(O)CO", "activity change, negative = inhibition": "-5.41% [at 17.2 µM]"}
{"smiles": "c1cncc([C@@H]2CCCCN2)c1", "activity change, negative = inhibition": "10.8% [at 17.2 µM]"}
{"smiles": "Cc1o[nH]c(=O)c1C[C@H](N)C(=O)O", "activity change, negative = inhibition": "7.71%"}
{"smiles": "CC(C)(C)c1o[nH]c(=O)c1C[C@H](N)C(=O)O", "activity change, negative = inhibition": "11.3%"}
{"smiles": "O=C1CC[C@@]2(O)[C@H]3Cc4ccc(O)c5c4[C@@]2(CCN3CC2CC2)[C@@H]1O5", "activity change, negative = inhibition": "11.6%"}
{"smiles": "C=CCN1CC[C@]23c4c5ccc(O)c4O[C@@H]2C(=O)CC[C@]3(O)[C@H]1C5", "activity change, negative = inhibition": "5.6% [at 17.2 µM]"}
{"smiles": "C[C@H](N)Cc1c[nH]c2ccc(OCc3cccs3)cc12", "activity change, negative = inhibition": "3.52%"}
{"smiles": "S=C=Nc1cccc(C2(N3CCCCC3)CCCCC2)c1", "activity change, negative = inhibition": "8.41%"}
{"smiles": "COc1ccc(CCN)cc1O", "activity change, negative = inhibition": "-1.51%"}
{"smiles": "COc1ccc(-n2nc(C(F)(F)F)cc2-c2ccc(Cl)cc2)cc1", "activity change, negative = inhibition": "1.51%"}
{"smiles": "N[C@@H](CCP(=O)(O)O)C(=O)O", "activity change, negative = inhibition": "9.69% [at 7.69 µM]"}
{"smiles": "N[C@H](CCP(=O)(O)O)C(=O)O", "activity change, negative = inhibition": "6.66%"}
{"smiles": "CCCC(=O)OCC[N+](C)(C)C", "activity change, negative = inhibition": "-1.59% [at 17.2 µM]"}
{"smiles": "O=C(Cc1ccc(Cl)c(Cl)c1)N1CCCC[C@H]1CN1CCCC1", "activity change, negative = inhibition": "3.89%"}
